# Reference: ChEMBL document CHEMBL3988442, “University of Dundee, Small-Polar-MMV Screening Library” (2021)
# Hit rate of the full screen: of about 48,000 compounds, about 13,000 (27%) showed an effect of 50% or more. This is one part of the list.
# System: Wolbachia pipientis
# Test: Anti-Wolbachia Cell-Based Screen
# Type: functional
# Design: scale not given: in the data most compounds retested in dose-response had high values
# Details: 5 µM
row,SMILES,Percent Effect
1,CCC1CN(C(=O)c2cccc(O)c2)CCC(=O)N1Cc1ccccc1 (configuration not stated),8.552%
2,Cc1nn2cccnc2c1C(=O)N1CCCC(Nc2ccccc2)C1 (configuration not stated),-8.048%
3,CCCc1n[nH]c(C2CN(C(=O)c3ccco3)CCO2)n1 (configuration not stated),-0.9471%
4,Cn1cnnc1C1CCCN(C(=O)c2cc(Cl)c3c(c2)OCO3)C1 (configuration not stated),-3.548%
5,Cc1cc(C)cc(CN2CCN(Cc3cc(C#N)n(C)c3)CC2=O)c1,-7.638%
6,O=C(C1CCOCC1)N1CCO[C@H]2[C@@H](OCc3ccncc3)CC[C@@H]21,-9.852%
7,CN(C)C(=O)Cc1ccc(NCc2nccn2C)cc1,-22.63%
8,Cc1cccc(NC(=O)Cn2ncc(SCC(N)=O)c(Cl)c2=O)c1C,-8.805%
9,Cc1ccccc1C(C)CC(=O)N1CC[C@H](O)C1 (some centres not stated),-9.659%
10,Cc1ccc(C(=O)N2CCN3C[C@H](Oc4cncnc4)C[C@H]3C2)cn1,-3.915%
11,CCCc1n[nH]c(C2CN(C(=O)CCn3ccccc3=O)CCO2)n1 (configuration not stated),104.2%
12,CS(=O)(=O)c1cncnc1C1CCCNC1.Cl (configuration not stated),112%
13,O=S(=O)(NCC1CCOc2ccccc2C1)N1CCOCC1 (configuration not stated),11.66%
14,Cl.Cn1cccc1C(=O)N1CCc2c(CNS(C)(=O)=O)cncc2C1,99.59%
15,Cc1noc(C)c1S(=O)(=O)N(C)Cc1nn(C)c(Cl)c1Cl,-15.6%
16,CN(C)c1cc(C2CCCN2C(=O)c2noc3c2CCCC3)ccn1 (configuration not stated),74.42%
17,CC(NC(=O)c1cc(-c2cccc(Cl)c2)no1)C(=O)N(C)C (configuration not stated),-38.11%
18,COCC1COCCC12CCN(C(=O)CCOc1ccccc1)CC2 (configuration not stated),9.795%
19,COCCN1C(=O)CC[C@]12CC[C@@H](NCc1nccs1)CC2.O=C(O)C(F)(F)F,-1.329%
20,COCCN(C)C[C@@H]1CN(c2cc(C)nc3ccccc23)C[C@@H]1CO,85.76%
21,Fc1ccc(CN2CCC(c3noc(-c4cnccn4)n3)CC2)cc1F,155.5%
22,Cn1cc(C2CCCN2Cc2csc(-c3ccsc3)n2)cn1 (configuration not stated),2.773%
23,CC(=O)N1N=C(c2ccccc2)OC1C(=O)NCCc1ccc(Cl)cc1 (configuration not stated),146.7%
24,Cc1cc(NC(=O)Cc2ccccc2O)c[nH]c1=O,7.885%
25,Cc1ccccc1OCC(O)C(=O)N1CCC2(CC1)CN(C)C(=O)O2 (configuration not stated),-0.4396%
26,CC(=O)Nc1cccc2c1ccn2CC(=O)Nc1ncc[nH]1,101.7%
27,Cc1ncc2c(n1)CN(Cc1nc3ccccc3o1)CC2,10.13%
